Results on 18 compounds are retold here after PubChem BioAssay (NCATS).

SMILES strings stand for the structures. Inconclusive results are not listed. Entries that show only a call come without a potency. Active and inactive are the calls of the source. The call rests on the fitted dose curve; in most records, active means well fitted inhibition curve with a large enough effect; inconclusive means small, poorly fitted or top-dose-only effect; inactive means flat fitted curve, though single readings scatter.
Potency means the concentration at half of the fitted maximal effect.

The subject of the first assay is TAB165. Put plainly: qHTS profiling for inhibitors of Plasmodium falciparum proliferation (AID 504749). Further: nearly all actives have a fitted effect of over 60% in size. The following applies: P. falciparum in erythrocytes, SYBR Green DNA, 72 h; series mostly up to 28.7 µM. In outline: (§1)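 SYBR Green fluorescence of parasite DNA, read after lysis and overnight dark incubation, measured growth over 72 h in erythrocyte culture at 0.3% parasitemia and 2.5% hematocrit. Data normalised to DMSO and 0.29 uM artemisinin, with plate-drift correction.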
On the technique in general: qHTS replaces the single test concentration by a dilution series.
`COc1ccc(C2C(=O)c3ccccc3C2=O)cc1`: the Potency entry is “inactive”.
The same measure, in the same setting: as for `Cc1c(N(C)CS(=O)(=O)O)c(=O)n(-c2ccccc2)n1C`, the entry is “inactive”.
Same read-out and setting: with `O=C1c2ccccc2C(=O)C1c1ccccc1` the entry was “inactive”; with `Cc1ncc(CSSCc2cnc(C)c(O)c2CO)c(CO)c1O`, “inactive”; with `CC(=O)N(O)CCCCCNC(=O)CCC(=O)N(O)CCCCCNC(=O)CCC(=O)N(O)CCCCCN`, “inactive”.
Same read-out and setting: as for `CC(O)(P(=O)(O)O)P(=O)(O)O`, the entry is “inactive”; as for `Cc1c(C(C)C)c(=O)n(-c2ccccc2)n1C`, “inactive”; as for `CN1CCN(C(c2ccccc2)c2ccccc2)CC1`, “inactive”.
As for `O=C(O)CNC(=O)c1ccccc1`, the Potency result was “inactive”.
On the same count and under the same terms, as for `COC(=O)[C@@H]1CC2=CC(=O)CC[C@]2(C)[C@@]23O[C@@H]2C[C@@]2(C)[C@@H](CC[C@@]24CCC(=O)O4)[C@H]13`, the entry is “inactive”; as for `CCOC(=O)OC(C)OC1=C(C(=O)Nc2ccccn2)N(C)S(=O)(=O)c2ccccc21` (stereo unspecified), “inactive”; as for `N[C@H](Cc1c[nH]c2ccccc12)C(=O)O`, “inactive”.
Turning to `C[C@H](O)C(=O)Nc1c(I)c(C(=O)NC(CO)CO)c(I)c(C(=O)NC(CO)CO)c1I`, the Potency result was “inactive”.
On the same count and under the same terms, as for `CC(C)COC(=O)c1ccc(N)cc1`, the entry is “inactive”.

The subject of the next assay is W2. The description is as above. The following applies: P. falciparum in erythrocytes, SYBR Green DNA, 72 h; series mostly up to 28.7 µM. In outline: as §1
With `COc1ccc(C2C(=O)c3ccccc3C2=O)cc1`, the Potency entry was “inactive”.
Still for that read-out and setting: with `Cc1c(N(C)CS(=O)(=O)O)c(=O)n(-c2ccccc2)n1C` the entry was “inactive”; with `O=C1c2ccccc2C(=O)C1c1ccccc1`, “inactive”.
The same measure, in the same setting: as for `Cc1ncc(CSSCc2cnc(C)c(O)c2CO)c(CO)c1O`, the entry is “inactive”.
The same measure, in the same setting: with `CC(=O)N(O)CCCCCNC(=O)CCC(=O)N(O)CCCCCNC(=O)CCC(=O)N(O)CCCCCN` the entry was “inactive”; with `CC(O)(P(=O)(O)O)P(=O)(O)O`, “inactive”; with `Cc1c(C(C)C)c(=O)n(-c2ccccc2)n1C`, “inactive”.
Turning to `CN1CCN(C(c2ccccc2)c2ccccc2)CC1`, the Potency is 2.56 µM (active).
On the same count and under the same terms, with `O=C(O)CNC(=O)c1ccccc1` the entry was “inactive”.
Same read-out and setting: as for `COC(=O)[C@@H]1CC2=CC(=O)CC[C@]2(C)[C@@]23O[C@@H]2C[C@@]2(C)[C@@H](CC[C@@]24CCC(=O)O4)[C@H]13`, the entry is “inactive”.
Still for that read-out and setting: with `NC(CS)C(=O)O` (stereo unspecified) the figure was 4.26 µM (active); with `CN(C)CCOc1ccccc1Cc1ccccc1`, 0.0536 µM (active).
Consider `N[C@H](Cc1c[nH]c2ccccc12)C(=O)O`, for which the Potency entry was “inactive”.
On the same count and under the same terms, as for `C[C@H](O)C(=O)Nc1c(I)c(C(=O)NC(CO)CO)c(I)c(C(=O)NC(CO)CO)c1I`, the entry is “inactive”; as for `CC(C)COC(=O)c1ccc(N)cc1`, “inactive”.
Still for that read-out and setting: with `Cc1ccc(C(=O)C(C)CN2CCCCC2)cc1` (stereo unspecified) the figure was 6.01 µM (active); with `CN=C(NC#N)Nc1ccc(C2=NNC(=O)CC2C)cc1` (stereo unspecified), “inactive”.
